# Screening data as filed in PubChem.
# This is a sample that favours compounds with a hit; in the whole collection about 7.5% have one here.
# KinaseGlo FLuc: Kinase-Glo luciferase inhibition (counter-screen). Potency, µM (highest dose often 38.3 µM), for inactives: at the top dose activity change, negative = inhibition, usual class: inhibitors. AID 1379. Kinase-Glo luciferase, ATP luminescence, 8 min. 0.28% of 200,000 active. Q27757; also: % is scaled to controls: 0 for no effect and ±100 for the full control effect; nearly all actives have a fitted effect of over 60% in size
#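 Kinase-Glo luciferase light output from ATP and luciferin was measured with 10 uM ATP, within the enzyme's linear range. Buffer: 50 mM imidazole pH 7.2, 50 mM KCl, 7 mM MgCl2, 0.01% Tween 20, 0.05% BSA; luminescence read after 8 min at ambient temperature.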
# NPC1 promoter act: activators of NPC1 promoter | Huh7 NPC1 promoter luciferase reporter, 24 h | Potency, µM (highest dose often 9.22 µM), without a hit: at the highest dose activation, actives largely listed as activators | 2.4% of 320,000 active | AID 485313; also: % of control where 0% means no effect; nearly all actives have a fitted effect of over 60% in size
#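 Luminescence from an NPC1 promoter-driven luciferase reporter in stably transfected Huh7 cells was measured after 24 h compound treatment at 37 °C, followed by 10 min ambient incubation with luciferase detection reagent.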
# Rab9 prom act: Rab9 promoter activation; Huh7 Rab9 promoter-luciferase reporter, luminescence, 24 h; Potency, µM (titrated, usually from 9.22 µM), without a hit: at the top dose activation, negative = inhibition, most hits filed as activators; 2.8% of 320,000 active; AID 485297; also: % of control where 0% means no effect; nearly all actives have a fitted effect of over 60% in size
#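 Luminescence from Amplite-detected luciferase (10 minutes, ambient) reports Rab9 promoter activation. Before that, stable Rab9-luciferase Huh7 cells (1500/well, reduced-serum OP-MEM I plus 10% FBS) were exposed to compound for 24 hours at 37C.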
# FLuc counter: firefly luciferase modulation, counter-screen for miR-21 project | 6.9% of 360,000 active | AID 588342 | purified FLuc, Km substrates, luminescence inhibition | Potency, µM (titrated, usually from 57.5 µM), for the others: at the highest dose activity change, negative = inhibition, usual class: inhibitors | P08659;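 also: plate controls were vehicle for no effect and reference inhibitor for full effect; nearly all actives have a fitted effect of over 55% in size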
# Target sequence (P08659 whole entry, looked up): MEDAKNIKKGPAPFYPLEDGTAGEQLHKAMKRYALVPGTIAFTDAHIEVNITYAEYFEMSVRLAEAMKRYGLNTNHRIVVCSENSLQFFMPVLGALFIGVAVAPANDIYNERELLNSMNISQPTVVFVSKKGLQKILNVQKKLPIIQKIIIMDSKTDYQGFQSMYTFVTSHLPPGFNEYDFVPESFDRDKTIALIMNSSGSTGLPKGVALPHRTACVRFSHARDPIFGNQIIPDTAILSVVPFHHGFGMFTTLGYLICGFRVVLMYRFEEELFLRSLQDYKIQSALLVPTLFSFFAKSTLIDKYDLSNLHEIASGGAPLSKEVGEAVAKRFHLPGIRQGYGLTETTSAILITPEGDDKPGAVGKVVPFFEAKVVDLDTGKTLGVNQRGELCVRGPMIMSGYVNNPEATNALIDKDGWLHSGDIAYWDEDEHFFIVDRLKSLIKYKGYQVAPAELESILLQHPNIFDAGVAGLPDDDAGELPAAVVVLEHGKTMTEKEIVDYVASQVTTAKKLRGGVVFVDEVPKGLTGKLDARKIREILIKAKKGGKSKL
#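 Purified P. pyralis luciferase, 10 nM final, with Km-level 10 uM D-luciferin and 10 uM ATP in 50 mM Tris acetate pH 7.5, 10 mM Mg acetate, 0.01% Tween-20, 0.05% BSA; 6-point qHTS titration about 60 µM downward; luminescence read.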
# SMN2 splice enh: increases expression of the SMN2 splice variant. 2.8% of 210,000 active. Potency, µM (titrated, usually from 46.1 µM), for inactives: top-dose activity change, positive = activation, usual class: activators. HEK293 SMN2-luciferase splicing reporter, luminescence, 30-36 h; also: % of control where 0% means no effect; nearly all actives have a fitted effect of over 55% in size
#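 qHTS luciferase splicing reporter: luminescence rises when SMN2 exon 7 is included in transfected HEK293 cells. Compound exposure lasted 30-36 h at 37C, with 4.5 mM final sodium butyrate as control, followed by a ONE-Glo read.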
# ELG1 genotox: genotoxicity induction in ELG1-luciferase HEK293T cells; HEK293T ELG1-luciferase reporter, luminescence, 16 h; Potency, µM (series often up to 46 µM), for inactives: at the top dose activity change, positive = activation, hits mostly activators; 1.3% of 330,000 active; also: % of control where 0% means no effect; nearly all actives have a fitted effect of over 60% in size
#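 Genotoxic stress is detected as increased luminescence from luciferase-tagged ELG1 in HEK293T cells, measured with ONE-Glo after a 16 hr treatment at 37 °C.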
# Active calls of the source: *; ? = inconclusive; · = not tested or not shown; [ ] = another dose, or the depositor's remark. Calls follow the shape of the dose curve; as a rule, active = well fitted curve in the direction sought with a large enough effect; inconclusive = small, poorly fitted or top-dose-only effect, or another doubt; inactive = no such curve, though single readings can be large; an effect the other way counts as inactive or inconclusive. Potency is read from the fitted curve at half-maximal effect.
SMILES,KinaseGlo FLuc,NPC1 promoter act,Rab9 prom act,FLuc counter,SMN2 splice enh,ELG1 genotox
COc1ccc(Br)cc1S(=O)(=O)N(CC(=O)N1CCN(C)CC1)c1ccccc1,·,-23.8%,11.0%,-2.7%,·,4.4%
Cc1cccc(NC(=O)Nc2ccc(C)cc2Br)c1,-1.5%,?,?,?,12.6µM*,?
COc1ccccc1OCCn1c(SCC(=O)O)nc2ccccc21,·,-1.6%,5.6%,1.8%,·,1.1%
O=S(=O)(NCc1ccccc1Cl)c1ccc(N2CCCCS2(=O)=O)cc1,·,·,·,-9.3%,·,·
O=C(Nc1cccc(Br)c1)c1ccc2nc(N3C(=O)CCC3=O)sc2c1,-1.7%,14.9%,17.9%,16.9µM*,-14.9%,-0.9%
CC1CCCC/C1=N\NS(=O)(=O)c1ccc(Br)cc1 (configuration not stated),-0.3%,1.2%,-1.1%,-17.4%,-20.9%,3.6%
COc1ccc(OC)c(C(=O)N2CCC(n3nccc3NC(=O)CC(C)C)CC2)c1,·,-0.7%,-3.7%,-3.6%,·,-5.5%
CC(C)(C)OC(=O)N[C@H](/C=C/c1ccccc1)C(=O)OC(C)(C)C,·,1.2%,0.7%,-7.0%,·,-2.6%
Cc1ccc(CNC(=O)Nc2cccc(C)c2)cc1,-1.0%,?,2.82µM*,9.53µM*,?,?
COc1ccc(C2c3cc(OC)c(OC)cc3Cc3c4cc(OC)c(OC)cc4cc[n+]32)cc1OC (configuration not stated),-1.3%,·,·,·,-21.2%,·
O=C(CNC(=O)c1ccc2c(c1)OCCO2)N/N=C/c1ccco1,·,-1.5%,-8.8%,-6.0%,·,3.0%
CCCc1cc(=O)n2[nH]c(-c3ccccc3)cc2n1,-1.2%,3.98µM*,2.82µM*,16.9µM*,11.2µM*,?
CCn1nc(NC(=O)C2CCCO2)c2cc3cc(C)ccc3nc21 (configuration not stated),0.7%,28.7%,?,16.9µM*,?,14.9%
O=C(O)COCC(=O)Nc1ccc2c(c1)ncn2CCc1ccccc1,·,-0.1%,-8.4%,2.8%,·,-0.7%
O=C(O/N=C/c1ccc(Cl)cc1)C1CCCCC1,·,0.8%,1.4%,2.69µM*,·,-1.5%
CC1CCc2onc(C(=O)N3CCN(c4cccc(C(F)(F)F)c4)CC3)c2C1 (configuration not stated),·,·,·,-10.3%,·,·
COc1ccccc1NC(=O)CSc1nnc(-c2ccoc2C)o1,·,?,?,-15.3%,·,?
Cc1cccc(-c2nnc(-c3cccc(NC(=O)Cc4cccs4)c3)o2)c1,6.8%,2.3%,-2.2%,12µM*,27.3%,0.4%
O=C1/C(=C/c2cccnc2)Cc2ccc(Cl)cc21,·,5.5%,5.3%,12µM*,·,-2.0%
CCOC(=O)Cc1csc(NC(=O)Cc2ccccc2)n1,-2.1%,-3.1%,1.4%,-1.4%,·,1.3%
COc1ccc(NC(=O)C2CCN(S(=O)(=O)c3ccc4c(c3)CCCC(=O)N4)CC2)cc1Cl,·,·,·,4.9%,·,·
COc1ccc(C(=O)N/N=C/c2cccnc2)cc1,·,?,20.8%,15.1µM*,·,?
O=C(Nc1cc([N+](=O)[O-])ccc1Cl)c1ccc2c(c1)OCO2,-1.3%,3.9%,4.2%,1.3%,2.9%,5.5%
CC(=O)c1ccc(S(=O)(=O)Nc2ccc(-c3ccc(N4CCCCCC4)nn3)cc2)cc1,·,·,·,10.7µM*,·,·
CCCc1nn2cc(-c3ccc(C)c(C)c3)nc2s1,·,·,·,0.19µM*,1.26µM*,·
SMILES,KinaseGlo FLuc,NPC1 promoter act,Rab9 prom act,FLuc counter,SMN2 splice enh,ELG1 genotox
CCOC(=O)c1c(S(=O)(=O)NCC(=O)Nc2cccc(SC)c2)c(C)n(C)c1C,·,·,·,-2.3%,·,·
O=[N+]([O-])c1ccccc1NCCOc1ccccc1,-5.3%,?,?,9.53µM*,?,?
COc1ccc(OC)c(-c2csc(NC(=O)CN3C(=O)NC4(CCCC4)C3=O)n2)c1,·,-2.7%,-10.3%,-2.7%,·,0.9%
COc1ccc(-c2nnc(SC)o2)c(OC)c1,2.0%,13.1%,23.1%,?,27.4%,?
CN1CCN(C(CNC(=O)c2ccccc2)c2ccc3c(c2)OCO3)CC1 (configuration not stated),·,·,·,-1.0%,·,·
CCCC(=O)Nc1ccc(NC(=O)c2cccc(OC)c2)cn1,·,-3.8%,12.7%,-15.2%,·,-3.4%
N/C(=N/OC(=O)c1ccccc1Cl)c1nonc1N,?,20.1%,?,8.49µM*,4.9%,?
O=Cc1ccc(OCc2nnsc2Cl)cc1,-1.7%,-0.3%,1.1%,-5.3%,-7.3%,-0.4%
Clc1ccc(SCc2cc(-c3ccccc3)on2)cc1,2.7%,1.8%,4.3%,-4.1%,6.1%,?
COc1cccc(C(=O)N2CCN(C(=O)COc3ccc4ccccc4c3)CC2)c1,·,-4.9%,-2.2%,6.01µM*,·,-24.3%
CN1C=CC(=C2C(=O)c3ccccc3C2=O)C=C1,?,0.447µM*,0.355µM*,3.01µM*,12.6µM*,2.91µM*
CCc1nnc(NC(=O)CSc2ccc(-c3ccc(F)cc3)nn2)s1,-1.7%,2.1%,-3.0%,10.7µM*,?,?
N/C(=N/OCC(=O)Nc1cccc2ccccc12)c1nonc1N,-2.9%,2.8%,0.6%,-6.2%,-11.3%,-2.2%
CCN(Cc1ccccc1)c1ccccc1,·,·,·,·,3.9%,·
Oc1ccccc1Nc1ncnc2c1oc1ccccc12,0.1%,-2.9%,6.1%,-1.6%,-1.0%,?
O=C(Nc1nc(-c2cc3ccccc3oc2=O)cs1)c1ccc(Br)o1,-10.4%,9.9%,3.8%,6.3%,28.4%,3.6%
CCOc1ccc(CC(=O)Nc2sc(Cc3ccccc3)c(C)c2C(N)=O)cc1OCC,2.0%,-1.3%,-0.5%,-5.7%,-2.4%,-2.3%
COc1ccc(NC(=O)c2ccc(-c3ccc(OC)cc3)s2)cc1,-0.1%,-5.9%,3.3%,-0.8%,10µM*,9.3%
O=C(CSc1nnc2ccccn12)Nc1ncc(Cl)cc1Cl,-1.7%,20.2%,?,?,?,18.4µM*
COc1ccc(-n2nc(C(=O)NCC(=O)N3CCN(c4ccccn4)CC3)c3ccccc3c2=O)cc1,-0.6%,?,?,1.2µM*,?,1.6%
COc1ccc(-c2cc(=O)c3cc(C)ccc3[nH]2)cc1,-5.3%[39.9 µM],3.16µM*,3.16µM*,1.69µM*,7.08µM*,13µM*
COc1cccc(C(=O)Nc2ccc(NC(=O)C3CC3)cn2)c1,?,2µM*,3.16µM*,7.57µM*,42.7%,?
CC1=NN(c2nc(-c3ccc(Cl)cc3)cs2)C(=O)C1,-1.7%,6.9%,-4.9%,15.1µM*,-2.1%,-6.3%
O=C(/C=C/c1cccs1)NC(=S)Nc1ccccc1,0.6%,18.7%,?,26.9µM*,15.2%,1.1%
